Only some compounds are listed: those with a hit (about 4.1% of all), similar ones and a draw of the others.
DAX1 inh-1 – blocks DAX1 repression of SF-1 activated StAR promoter | inhibition, % at 6.8 µM | AID 652010 | HEK293T StAR-luciferase reporter, SF-1/DAX-1 repression relief | hit rate 1.1% among 370,000;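 active = inhibition above the mean over all tested compounds plus 3 SD, cut at about 3.6% in these data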;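 note: 0% = DAX-1 cells with DMSO and 100% = cells lacking DAX-1 with DMSO; higher inhibition means more luminescence from relief of DAX-1 repression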
hcDAF12 agonist – activators of H. contortus DAF-12 nuclear receptor | hit rate 1.4% among 370,000 | activation, % at 6.8 µM | HEK293 hcDAF-12 lit1-tk-luc reporter, luminescence; 0% DMSO, 100% Δ7-dafachronic acid;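 active = activation above the mean of all tested compounds plus 3 SD, cut at about 5.5% in these data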;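 note: 100% = response to 3 µM Δ7-dafachronic acid high control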
ssDAF-12 act – activates DAF-12 receptor from parasite S. stercoralis; AID 652126; hit rate 1% among 370,000; activation, % at 6.8 µM; HEK293 ssDAF-12/GRIP1 lit1-tk-luc reporter, luminescence; % of 3 µM dafachronic acid response;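 active = activation above the mean over all tested compounds plus 3 SD, cut at about 0.9% in these data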;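 note: 0% = DMSO-only wells and 100% = 3 µM delta7-dafachronic acid wells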
DAX1 inh-2 – inhibits human nuclear receptor DAX1. HEK293 Gal4-DAX1 luciferase reporter, luminescence. inhibition, % at 6.75 µM. hit rate 0.99% among 340,000. AID 504766;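 active = inhibition above the mean over all tested compounds plus 3 SD, cut at about 4.2% in these data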;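 note: 0% = DAX1-transfected cells with DMSO and 100% = empty-vector control cells with DMSO; inhibition shows as a rise in luminescence from relieved DAX1 repression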
Target sequence (P51843 207-470 limits assumed): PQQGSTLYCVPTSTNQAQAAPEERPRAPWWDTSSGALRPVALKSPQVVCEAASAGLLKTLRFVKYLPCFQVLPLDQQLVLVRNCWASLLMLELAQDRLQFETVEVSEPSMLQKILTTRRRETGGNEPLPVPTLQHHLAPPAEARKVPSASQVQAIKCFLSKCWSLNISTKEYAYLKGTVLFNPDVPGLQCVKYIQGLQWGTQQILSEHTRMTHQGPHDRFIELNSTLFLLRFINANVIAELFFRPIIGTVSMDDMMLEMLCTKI
hgDAF12 agonist – activates the H. glycines DAF-12 receptor ligand-binding domain. AID 687014. HEK293 GAL4-hgDAF12 UAS-luciferase reporter, agonist luminescence; normalized to butyrate control. hit rate 1.8% among 370,000. activation, % at 6.8 µM;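 active = activation above a cutoff set at the mean of all screened compounds plus 3 SD, cut at about 10% in these data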;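 note: 0% = DMSO wells and 100% = sodium butyrate wells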
* = called active by the depositor; nt = no result shown.

SMILES	DAX1 inh-1	hcDAF12 agonist	ssDAF-12 act	DAX1 inh-2	hgDAF12 agonist
CC1(C)c2ccccc2-c2nc3ccccc3cc2C1O (centres undefined)	-0.1	3.6	0.0	1.1	4.1
O=C1CCCC(O)=C1N=Nc1ccc(C(=O)O)cc1	1.1	-0.5	-2.2	1.3	0.0
CCCCNS(=O)(=O)c1ccc(NC(=O)Cc2ccccc2[N+](=O)[O-])cc1	-0.7	1.1	2.0*	-0.5	0.5
Cc1ccccc1N1C(=O)C2C3C=CC(CC3)C2C1=O (centres undefined)	-0.1	0.3	-0.9	-0.5	-0.9
CC1CCC(=O)N(CCSc2ccccc2)CC1 (centres undefined)	1.6	6.2*	0.0	0.8	7.3
CC(=O)Oc1ccc(C(=O)[C@H]2[C@H]3C(=O)N(c4ccc(C)cc4C)C(=O)[C@H]3[C@@H]3C=CC=NN32)cc1	-0.2	-0.6	-1.2	4.2*	0.6
Cc1cc(-c2nn3c(C)nnc3s2)ccc1NC(=O)C(C)(C)C	3.0	5.3	0.4	0.9	12.3*
Cc1nc(NC(=O)c2ccccc2)nc2cc3c(cc12)OCO3	2.2	1.9	0.5	1.3	11.8*
O=C(O)c1ccc(COc2ccc3ccccc3c2/C=C2/NC(=O)N(c3ccccc3)C2=O)cc1	0.7	1.5	1.0*	-0.6	-1.6
Cc1ccc(NC2=C/C(=N/S(=O)(=O)c3cccs3)c3ccccc3C2=O)cc1	0.2	5.8*	0.3	0.0	6.6
c1ccc(-c2nnc(-c3ccccc3)o2)cc1	3.1	5.9*	1.2*	4.6*	11.6*
CCOC(=O)c1sc(Nc2ccccc2Cl)nc1C	2.0	0.3	-1.1	0.3	7.8
O=c1cc(-c2ccsc2)oc2cc(-c3ccc4c(c3)OCO4)ccc12	-0.5	0.6	-1.5	4.7*	-0.2
CC(C)c1ccc(NC(=O)c2cccnc2)cc1	2.8	4.9	-0.4	1.4	8.1
Cc1ccc(C(=O)NNC(=S)Nc2cccc3ccccc23)s1	0.8	6.3*	1.2*	1.4	5.4
Cc1ccc2c(c1)/C(=C/c1ccco1)C(=O)N2	-0.7	0.1	-1.5	5.1*	0.3
COc1ccc(Nc2cc(Cl)nc(N)n2)cc1OC	-0.1	-0.6	-1.2	-0.4	-2.4
COCC(C)n1c(C)cc(C(=O)CSc2nnc(N)s2)c1C (centres undefined)	0.0	0.8	-0.7	1.0	7.5
CC1C/C(=N/NC(=O)c2cccc(F)c2)c2ccc(O)cc2C1 (centres undefined)	0.2	2.6	-1.4	1.6	12.8*
CCC1Sc2ccc(S(=O)(=O)CCC(=O)Nc3cccc(Br)c3)cc2NC1=O (centres undefined)	0.2	-2.9	-0.5	-0.2	-0.3
O=C(CSc1cc(Cl)ccc1Cl)NC1CCCC1	-0.3	-0.9	-0.2	5.4*	1.4
COc1ccc(-c2cc3nc(CCl)[nH]c(=O)c3s2)cc1	2.8	5.9*	0.2	-2.4	12.1*
CC(=O)NCCNC(=O)c1ccc(CSc2ccc(Cl)cc2)cc1	2.1	2.4	0.9*	3.5	7.7
Cc1ccc(NC(=O)C(C)N2C(=O)c3ccccc3S2(=O)=O)cc1Cl (centres undefined)	1.5	1.5	-1.0	-0.1	0.0
COc1cc(-c2nnc(-c3cc(-c4ccccc4)nc4ccccc34)o2)cc(OC)c1OC	0.5	1.2	1.2*	2.2	0.4
SMILES	DAX1 inh-1	hcDAF12 agonist	ssDAF-12 act	DAX1 inh-2	hgDAF12 agonist
Cc1cccc(NC(=O)c2cc3ccccc3c(=O)o2)n1	2.1	2.2	-0.4	6.5*	10.1
Cc1cccc2sc(NC(=O)c3ccc(OCC4CCCO4)cc3)nc12 (centres undefined)	1.9	2.4	-0.9	0.2	12.7*
Cc1sc2nc(SCC(=O)Nc3cccc(C(=O)O)c3)[nH]c(=O)c2c1C	-1.4	-0.8	-0.2	-0.3	0.8
CSc1ccccc1NC(=O)c1cc(C(C)C)on1	0.6	6.4*	0.1	0.7	5.5
COc1cccc(-n2c(CN3CCN(c4ccc(C)cc4)C(C)C3)nc3ccc([N+](=O)[O-])cc3c2=O)c1 (centres undefined)	-0.7	5.8*	0.0	-2.2	1.5
COc1cc(C2OC(=O)C3C(c4ccc(OC(C)=O)c(OC)c4)OC(=O)C23)ccc1OC(C)=O (centres undefined)	1.2	1.7	-0.8	-1.1	-0.5
CN(C(=O)CCNC(=O)Cn1cnc2ccccc2c1=O)c1ccc(F)cc1	-0.1	-1.5	-1.3	4.8*	3.3
CCc1ccc(-c2ccc(C(=O)C(F)(F)F)[nH]2)cc1	2.4	3.2	-0.2	2.4	12.6*
COc1ccc(N2CCN(C(CNC(=O)C(C)C)c3ccc4c(c3)OCO4)CC2)cc1 (centres undefined)	0.3	-1.8	-1.1	0.0	0.8
O=C(NCC1CCCCC1)c1ccc([N+](=O)[O-])cc1	-0.1	-0.4	-1.3	10.2*	3.4
COCCOC(=O)CSc1ncccc1-c1nc2cc(C)c(C)cc2[nH]1	1.9	3.9	0.7	-0.6	9.4
CCOc1ccc(Nc2cc(C)nc3c(C)cccc23)cc1	0.3	-2.4	-1.8	4.9*	-2.1
COc1cc(/C=C/C(=O)OC(C)C(=O)NC2CCCCC2C)cc(Cl)c1OC (centres undefined)	0.2	-0.6	-1.1	6.9*	-1.2
COc1ccc(OC)c(NC(=O)CSc2nncc(=O)n2N)c1	1.3	-0.9	0.9*	0.5	-1.0
CC1CCC2(CC1)CCC2NCc1ccc(Br)cc1 (centres undefined)	nt	-0.3	-1.0	nt	-0.8
CC(=O)Nc1ccc(NC(=O)c2ccc(-c3ccccc3Cl)o2)cc1	1.4	-1.1	-1.2	0.0	2.8
Cc1ccccc1S(=O)(=O)/N=C(/Nc1c(C)n(C)n(-c2ccccc2)c1=O)c1ccccc1	-0.5	-0.6	-0.9	0.1	1.2
N#Cc1c(NC(=O)CSc2nnc(-c3ccccc3)o2)sc2c1CCCC2	nt	nt	nt	-0.3	nt
CCN(CC)c1ccc(C=NCCc2ccc(S(N)(=O)=O)cc2)cc1	-1.2	4.0	1.0*	-0.4	-2.1
Cc1onc(-c2ccccc2)c1C(=O)NCC1CCN(C(=O)C(=O)c2cccs2)CC1	0.8	-1.3	-1.2	nt	3.8
Cc1nc2ccc(NC(=O)c3cnc(Cl)c(Cl)c3)cc2s1	0.5	0.7	-0.7	0.2	7.8
Cc1ccc(C(=O)NC(=S)Nc2ccccc2N2CCCC2)cc1[N+](=O)[O-]	-0.5	1.5	1.4*	1.0	-0.6
Fc1ccc(N2N=C(c3cccs3)CC2c2ccccc2)cc1 (centres undefined)	-0.7	-0.5	-1.6	0.0	-0.1
O=C(NCCc1c[nH]c2ccccc12)OCc1cn(-c2ccc(F)cc2)nn1	-1.5	-0.2	-1.1	nt	1.6
CCOC(=O)C(C)Sc1nc(-c2ccco2)cc(C(F)(F)F)c1C#N (centres undefined)	0.5	-0.6	-1.3	0.5	0.9
COc1cc(OC)cc(-c2noc(-c3csc([C@H]4C[C@H](O)[C@@H](CO)O4)n3)n2)c1	2.8	1.6	0.0	nt	6.1
O=C(O)c1ccc(/C=N/Nc2nc3ccccc3[nH]2)cc1	0.2	-0.5	-0.5	8.9*	2.2
